Test results taken from the supplement of paper PMC10681739.
Over roughly 4,000 sequences, “arbitrary fluorescence units” has its median near 830; the highest 2% begin near 6,500. The full list was thinned out, with the highest values kept by preference.

Each sequence was assayed against RUNX1 (UniProt Q01196) (assay: RUNX1 binding intensity (PBM fluorescence), RUNX1 alone (arbitrary fluorescence units); higher = stronger binding). Conditions: RUNX1 concentration 2 nM; ETS1 concentration 0 nM.
Experimental: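 gcPBM on 36-bp genomic-derived probes (partner site mutated) containing one RUNX1 site and no ETS1 site. Recombinant human RUNX1 (2 nM) was incubated alone or with ETS1 (25 nM) and detected by anti-RUNX1 antibody fluorescence. Values are medians over 4 replicate spots (not normalised). The probes sit in constant array flanks that are not printed.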

RUNX1, sequence (Q01196 whole entry): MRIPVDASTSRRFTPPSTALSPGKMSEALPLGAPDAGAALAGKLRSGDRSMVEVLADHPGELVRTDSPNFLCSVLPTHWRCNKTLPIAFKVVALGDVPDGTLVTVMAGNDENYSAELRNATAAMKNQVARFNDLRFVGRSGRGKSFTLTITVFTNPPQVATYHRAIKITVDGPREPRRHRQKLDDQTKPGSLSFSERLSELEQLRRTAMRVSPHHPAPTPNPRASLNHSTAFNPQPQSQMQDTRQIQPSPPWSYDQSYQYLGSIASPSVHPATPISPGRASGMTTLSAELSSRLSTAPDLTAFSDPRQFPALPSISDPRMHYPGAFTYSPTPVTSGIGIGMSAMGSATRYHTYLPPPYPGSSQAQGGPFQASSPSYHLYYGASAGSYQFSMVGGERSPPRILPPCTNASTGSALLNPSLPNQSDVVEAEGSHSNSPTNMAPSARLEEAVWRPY

Sequence	RUNX1 binding intensity
ACCCCAAGCCCACAAACCCACCTGAAGGAACCAACT	1200
TTGCCGTAACCACTTTATCCACCTCCTTTTTCACGA	2720
AAGAAAGGTTCCAGCCTGCGCCCTGCTACCGCGGCG	738
GGCGGGAGAGGAGGCCGGGCGGCCGCAGCTGCCTGT	669
ACCCCGAAAGTGTGGGCGCGGCTGCGGTTTAACCCG	7200
ATAACTTGCGGCAAATGCTGGAGGCAGTACCGCCTT	840
CGACTGGAACCACTCTGAGGCGCTGCCGCAGACACC	1040
AGCGCCTTACCCGCGGCACACCCATTTGCTGACCCC	1120
AGGCTGTTGTGGGTTGCGCCGCTTCGGAGGTGGGAG	846
CGTCCCCGCAAAGCCGCGGCAGAAACTCCCGGCGGT	1270
ACACCTCAGCAAGTGGCAGAGACCACAACAAGTCAG	952
GCCCCTGATAGCGTCCTCACCATCCCCACAGCGCCT	1100
GTAGCCGGGTGTTACGGAGCGCTGCGGGCAAAGCAG	671
CCGAGAAGTGGAACCGCCAGGCGGAGGGGGCGGAGT	767
AGCACCACATTCTACACCTCCACCTCATGCTGCGTC	1180
CACTCCCCTCCCGCGGTCACACTTCAGGCGGCCACC	1460
TGGCTACCCGAAAGGCGCGTTGGCTGCGGCTACGCA	733
CTGCCATGAAGGGTTCTGGTTTGAGGTCTCCTCTTA	741

Sequence	RUNX1 binding intensity
CTCTGGCAGGGAGCTCTGAGGGCTAAACCACAAAAA	1560
AACCCCTTGCACCGCGGACACAGCTTCTTCTTCCCC	1080
TCCACAGCCGGTTTCGGCCGGTTCCCACAAGCCCCT	909
AGATTCTAGGCAGTGTCTGTAGCCGCAGCTGAGGGT	736
GACAACCTACCACAGCCTTCCTTTCGGGCGCTCAGG	1040
CTCGGGATTTGTGGTCCACCCGGCTGAACTCGCGGC	788
AGACTAGAGGCGGTTGTGTGAGTCAGAAAGAGGGGC	724
TGTTACCACTGTTAGACTAGAGAGCATGCTGTTGTT	841
GACAAGCCATGTGGTTGCTGGCAGGCAATCTCAGTC	1430
TCCGCTTCTGTGGTCTGATCTTGCTGGGGCTGAACC	1090
GGCTTACGGCGGGGTACCCTCCTCTGTGGGCGGGGC	715
CCTTAGCACAGACCACCATCTACGGGAATTCCTAAG	912
AAAACGCGCAAATACGGTGGCTGCGGCCCGCGGGCA	693
CAGTCGCCAGAAACCACAGCACTTCGGCCTGCTTCA	1480
GGGGACGAAGCGGTCTCGGTTCAGCCCGGCTGGGAG	692
CCCCTCAATTCCCTCAACCCTTCCCACAAACTGGGA	1730
GGAGGAAGGCAGCAAAGAAAGAGGTGGTTTCGGCAC	783
